{
  "source": "PubChem BioAssay",
  "note": "The other results are listed elsewhere or left out. Active and inactive are the calls of the source.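 How the source made its calls, unless noted: active means mean inhibition above about 50% (limit read from the data); inactive means the rest.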",
  "data": [
    {"target": "Sentrin-specific protease 7 (Homo sapiens) (UniProt Q9BQF6)", "sequence (Q9BQF6 706-1050 limits assumed)": "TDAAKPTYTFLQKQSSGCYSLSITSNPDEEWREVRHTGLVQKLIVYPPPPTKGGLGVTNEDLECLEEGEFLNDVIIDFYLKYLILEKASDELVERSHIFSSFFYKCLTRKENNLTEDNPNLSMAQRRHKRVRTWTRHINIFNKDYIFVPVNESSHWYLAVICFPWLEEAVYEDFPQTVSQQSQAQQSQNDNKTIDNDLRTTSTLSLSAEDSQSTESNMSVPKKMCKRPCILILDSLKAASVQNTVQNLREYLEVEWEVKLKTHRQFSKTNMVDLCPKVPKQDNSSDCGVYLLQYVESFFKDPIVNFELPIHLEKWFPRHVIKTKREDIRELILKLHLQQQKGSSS", "experiment": "SENP7 protease inhibitors, retest, confirmation, biochemical, luminescence, single concentration (AID 488917;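 active means mean inhibition above about 50% in the one-dose retest, limit read from the data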)", "conditions": "recombinant SENP7, Z-RLRGG-aminoluciferin luminescence, 40 min; at 12.5 µM; hits give high values", "values": [
      {"smiles": "O=C(Nc1ccn(Cc2ccccc2)n1)c1n[nH]c([N+](=O)[O-])c1Cl", "inhibition": "102% (active)"},
      {"smiles": "CCOC(=O)c1ccc(Nc2cc3ccccc3c(=O)[nH]2)cc1", "inhibition": "31.6% (inactive)"},
      {"smiles": "Cc1ccsc1C(=O)OCC(=O)c1cc(C)n(CC2CCCO2)c1C", "note": "(stereo not given)", "inhibition": "102% (active)"},
      {"smiles": "Cn1c(NC(=O)c2ccccc2)nc2ccccc21", "inhibition": "89.8% (active)"},
      {"smiles": "COc1ccc(-c2cn3ccsc3n2)cc1", "inhibition": "81.3% (active)"},
      {"smiles": "O=c1c2cc(-c3ccccc3)sc2nc2n1N=C(c1cccs1)CS2", "inhibition": "-0.5% (inactive)"},
      {"smiles": "O=C(/C=C/c1ccc2c(c1)OCCO2)c1ccc(O)cc1", "inhibition": "72.1% (active)"},
      {"smiles": "O=C(Nc1nnc(S(=O)(=O)N2CCCCCC2)s1)c1cccc(Br)c1", "inhibition": "21.7% (inactive)"},
      {"smiles": "O=C(Nc1ccccc1)c1ccc2c(c1)OCCCO2", "inhibition": "94.2% (active)"},
      {"smiles": "Cc1oc2c(c1C(=O)N1CCOCC1)C(=O)c1ccccc1C2=O", "inhibition": "6% (inactive)"},
      {"smiles": "c1c2c(cc3sc(N4CCCCC4)nc13)OCCO2", "inhibition": "103% (active)"}
    ]},
    {"target": "Caspase-3 (Homo sapiens) (UniProt P42574)", "sequence (P42574 28-227 limits assumed)": "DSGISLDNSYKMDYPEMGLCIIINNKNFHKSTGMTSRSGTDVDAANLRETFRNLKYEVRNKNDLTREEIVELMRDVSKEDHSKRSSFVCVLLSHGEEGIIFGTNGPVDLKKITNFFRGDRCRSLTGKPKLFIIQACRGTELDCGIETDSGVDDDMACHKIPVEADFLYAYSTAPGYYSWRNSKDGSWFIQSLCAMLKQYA", "experiment": "caspase-3 protease inhibitors, confirmation, selectivity assay for SENP inhibitor project, biochemical, single concentration (AID 488918);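 further: plate controls were enzyme with DMSO for no effect and wells without caspase-3 for full effect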", "conditions": "purified caspase-3, Z-DEVD-aminoluciferin luminescence, 60 min; at 12.5 µM; hits give high values", "values": [
      {"smiles": "CN(c1ccc2nc3ccccc3c(=O)n2n1)C1CCCCC1", "inhibition": "96.3% (active)"},
      {"smiles": "CC(=C/c1ccccc1)/C=N/NC(=O)c1cc(C)oc1C", "inhibition": "86.4% (active)"},
      {"smiles": "COc1cccc(C(=O)Nc2ccc(N3CCCC3)cc2)c1", "inhibition": "99.5% (active)"},
      {"smiles": "CC(=O)Nc1cccc(C(=O)OCC(=O)c2ccc3c(c2)OCO3)c1", "inhibition": "85.2% (active)"},
      {"smiles": "C(=N\\Nc1ccc2ccccc2n1)/c1ccc2c(c1)OCO2", "inhibition": "93.2% (active)"},
      {"smiles": "Cc1cccc(NC(=O)/C=C/c2ccc3c(c2)OCO3)n1", "inhibition": "87.1% (active)"},
      {"smiles": "Clc1ccc(C2=CSC3=Nc4cccc5cccc(c45)N23)cc1", "inhibition": "-5.7% (inactive)"},
      {"smiles": "CC(=O)N(C1=C(Cl)C(=O)c2ccccc2C1=O)c1ccc(C(=O)O)cc1", "inhibition": "6.3% (inactive)"},
      {"smiles": "CCOc1ccc(-c2nnc(-c3ccco3)o2)cc1", "inhibition": "73.8% (active)"},
      {"smiles": "COc1cc(/C=C(\\C#N)c2nc3ccccc3[nH]2)ccc1O", "inhibition": "93.4% (active)"},
      {"smiles": "CC(C)n1cnc2c(NCc3ccccc3)cc(OCC3CCN(C)CC3)cc21", "inhibition": "6.2% (inactive)"},
      {"smiles": "O=C(CSC(=S)N1CCOCC1)c1ccccc1", "inhibition": "88.1% (active)"},
      {"smiles": "CSc1ccc(/C=N/NC(=O)c2cccc(Cl)c2)cc1", "inhibition": "93.6% (active)"},
      {"smiles": "Cc1cnc(NC(=O)c2ccccn2)s1", "inhibition": "91.7% (active)"},
      {"smiles": "CCN1C(=O)c2cccc3c(N)ccc1c23", "inhibition": "2.1% (inactive)"},
      {"smiles": "COc1ccc(-c2cc3ccc(OCc4nn[nH]n4)cc3oc2=O)cc1", "inhibition": "66.2% (active)"},
      {"smiles": "O=C(Nc1ccc(Cl)cn1)c1ccc2c(c1)OCCO2", "inhibition": "82.8% (active)"},
      {"smiles": "Cc1ccc2nc(-c3ccc(Br)cc3)cn2c1", "inhibition": "51.5% (active)"},
      {"smiles": "O=C(Nc1ccn(Cc2ccccc2)n1)c1n[nH]c([N+](=O)[O-])c1Cl", "inhibition": "96.2% (active)"},
      {"smiles": "CCOC(=O)c1ccc(Nc2cc3ccccc3c(=O)[nH]2)cc1", "inhibition": "9.8% (inactive)"},
      {"smiles": "Cc1ccsc1C(=O)OCC(=O)c1cc(C)n(CC2CCCO2)c1C", "note": "(stereo not given)", "inhibition": "96.7% (active)"},
      {"smiles": "Cn1c(NC(=O)c2ccccc2)nc2ccccc21", "inhibition": "83.7% (active)"},
      {"smiles": "COc1ccc(-c2cn3ccsc3n2)cc1", "inhibition": "74.4% (active)"},
      {"smiles": "O=c1c2cc(-c3ccccc3)sc2nc2n1N=C(c1cccs1)CS2", "inhibition": "8.2% (inactive)"},
      {"smiles": "O=C(/C=C/c1ccc2c(c1)OCCO2)c1ccc(O)cc1", "inhibition": "54.3% (active)"},
      {"smiles": "O=C(Nc1nnc(S(=O)(=O)N2CCCCCC2)s1)c1cccc(Br)c1", "inhibition": "28.6% (inactive)"},
      {"smiles": "O=C(Nc1ccccc1)c1ccc2c(c1)OCCCO2", "inhibition": "90% (active)"},
      {"smiles": "Cc1oc2c(c1C(=O)N1CCOCC1)C(=O)c1ccccc1C2=O", "inhibition": "87.5% (active)"},
      {"smiles": "c1c2c(cc3sc(N4CCCCC4)nc13)OCCO2", "inhibition": "97.5% (active)"}
    ]}
  ]
}
